# The entries come from a sample that favours hits as a whole.
# TSHR antag – blocks TSH signaling through the human TSH receptor. TSHR-expressing cells, TSH-stimulated cAMP HTRF, 2 h; active compounds read low. activity change, negative = inhibition, % at 11.5 µM. 0.2% of 330,000 active. P16473;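 active means activity change below a set negative limit, meaning inhibition stronger than a set level, cut at about -70% in these data; inconclusive means activity change between two set negative limits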
# Target sequence (P16473 whole entry, looked up): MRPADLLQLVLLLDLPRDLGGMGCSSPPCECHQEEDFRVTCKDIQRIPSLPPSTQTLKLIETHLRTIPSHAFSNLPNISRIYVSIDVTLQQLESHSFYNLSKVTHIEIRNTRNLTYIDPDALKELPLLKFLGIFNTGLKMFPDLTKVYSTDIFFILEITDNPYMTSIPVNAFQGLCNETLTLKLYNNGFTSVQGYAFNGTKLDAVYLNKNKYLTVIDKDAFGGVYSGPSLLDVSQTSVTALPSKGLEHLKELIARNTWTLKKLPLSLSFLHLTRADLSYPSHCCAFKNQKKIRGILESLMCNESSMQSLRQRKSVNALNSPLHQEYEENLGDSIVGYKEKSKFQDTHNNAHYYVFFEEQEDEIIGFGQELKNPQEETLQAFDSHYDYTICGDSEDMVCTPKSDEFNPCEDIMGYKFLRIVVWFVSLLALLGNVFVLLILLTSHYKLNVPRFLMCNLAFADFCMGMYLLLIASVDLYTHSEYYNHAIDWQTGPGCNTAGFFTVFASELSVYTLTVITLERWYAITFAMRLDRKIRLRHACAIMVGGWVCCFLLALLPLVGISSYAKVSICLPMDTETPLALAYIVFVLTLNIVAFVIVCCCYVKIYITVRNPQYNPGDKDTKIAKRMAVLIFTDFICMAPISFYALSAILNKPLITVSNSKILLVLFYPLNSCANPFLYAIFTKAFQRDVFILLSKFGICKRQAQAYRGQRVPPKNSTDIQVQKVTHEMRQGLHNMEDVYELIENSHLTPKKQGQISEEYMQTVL
#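 Read-out is FRET at 665 nm (cryptate excitation 337 nm) from a cryptate-tagged anti-cAMP antibody, competed by cell cAMP against cAMP-d2. Compounds are tested on freshly harvested TSHR cells challenged with 4nM TSH (EC80) for 2 hours at 37 deg C.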
# RXFP1 ag – activates the human relaxin receptor RXFP1. Q9HBX9. HEK293T-RXFP1 cAMP TR-FRET, 30 min; response scale: percent of porcine relaxin response, buffer zero. Potency, µM (top dose mostly 57.5 µM), most hits filed as activators. 0.3% of 370,000 active. AID 2676; further: nearly all actives have a fitted effect of over 60% in size
#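 cAMP rise read by TR-FRET after 30 min, 37C compound exposure (up to 58 uM) in RXFP1-transfected HEK293 cells with Ro 20174 present. EC50 from Hill-equation fits, with 29 nM porcine relaxin as 100% and buffer as basal.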
# HEK293 tox – cytotoxicity counter-screen for GLP-1 receptor inverse agonists; HEK293 cAMP-luciferase reporter cells, luminescence, 24 h; Potency, µM (highest dose often 38.3 µM), most hits filed as inhibitors; 0.13% of 410,000 active;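 further: loss of luciferase light is scored as toxicity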
#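 1536-well qHTS counterscreen of the MLSMR; 200 cells/uL, 12 h pre-incubation, 23 nL cpd, 24 h at 37 deg C 5% CO2, luciferase detection reagent, 12 min RT, luminescence. Inhibition = undesired.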
# PTHR1 agonist – agonists of human PTHR1 parathyroid hormone receptor | Q03431 | HEK293 GP2 PTHR1 cells, GloSensor cAMP luminescence, 1 h | Potency, µM (top dose mostly 115 µM), usual class: activators | 0.075% of 410,000 active; further: nearly all actives have a fitted effect of over 55% in size
#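 HEK-293-derived GP2 cells expressing PTHR1 and a GloSensor cAMP reporter, 3,000/well, plated overnight, given luciferin plus IBMX (each 0.5 mM as added) for 1 h at 37 °C, then compound for 1 h at 37 °C. Luminescence was read after 15 min at room temperature.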
# RXFP1 antagonist – RXFP1 (human) relaxin receptor antagonism; Q9HBX9; HEK293-RXFP1, relaxin-stimulated cAMP HTRF, 30 min; active compounds read low; activity change, negative = inhibition, % at 57.5 µM; 0.59% of 350,000 active; AID 1259400;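 active means activity change of -60% or lower, but not beyond a set lower limit; inconclusive means change between -60% and -40%, or beyond the set limit; inactive means change above -40%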
# NPSR antagonist – blocks cAMP signaling of the human neuropeptide S receptor. CHO-NPSR cells, cAMP TR-FRET, antagonist mode. Potency, µM (titrated, usually from 38.3 µM), actives largely listed as inhibitors. 1% of 220,000 active. Q6W5P4; further: nearly all actives have a fitted effect of over 50% in size
# Numbers stand for hits; . = inactive; ? = inconclusive; / = no result shown; ! = not confirmed by another sample; [ ] = another dose, or the depositor's remark. Unless noted, the call rests on the fitted dose curve; in most records, active means well fitted curve in the direction sought with a large enough effect; inconclusive means small, poorly fitted or top-dose-only effect, or another doubt; inactive means no such curve, though single readings can be large; an effect the other way counts as inactive or inconclusive.
SMILES,TSHR antag,RXFP1 ag,HEK293 tox,PTHR1 agonist,RXFP1 antagonist,NPSR antagonist
Cc1ccc(C(=O)Nc2cccc(Oc3ccccc3)c2)o1,.,.,.,.,-72,.
Cc1ccc2cccc(Oc3ncnc4scc(-c5ccccc5)c34)c2n1,-84,.,.,.,.,.
CCc1ccc(/C=C(/C#N)c2nc(-c3ccc(C)cc3)cs2)cc1,/,.,.,.,/,/
COc1cccc(C(=O)N2CCN(CCc3ccncc3)CC2)c1,/,.,.,?,.,/
Cc1cc(NC(=O)C(C)SCC(=O)Nc2cc(Cl)ccc2N2CCN(C)CC2)no1 (stereo not drawn),.,.,.,.,.,/
COc1ccc(N2CCN(C(=O)[C@H](C)NC(=O)c3ccccc3Cl)CC2)cc1,-99,.,.,.,.,/
COc1cn(CC(=O)Nc2ccc(C)cc2)c(CN2CCCCC2)cc1=O,/,.,.,.,.,/
COc1ccc(C(CC(=O)N2CCCC2)c2c(OC)cc(OC)c3c(-c4ccccc4)cc(=O)oc23)cc1 (stereo not drawn),.,.,.,.,/,.
COc1cc(CNCCO)cc(Br)c1OCc1ccccc1Cl,.,.,?,.,-76,.
COc1cc(/C=C(\C#N)c2nc3ccccc3[nH]2)cc(Br)c1OCc1ccc(F)cc1,.,.,.,.,.,5µM
CCOC(=O)Oc1ccc(CCNC(=O)[C@H](CCSC)NC(C)=O)cc1OC(=O)OCC,/,/,/,/,.,/
CN(C)CCOC1=Cc2ccccc2Sc2ccc(Cl)cc21,/,/,/,/,.,/
Cc1c(CN(C)C(=O)c2cc(-c3ccccc3)nc3ccc(Br)cc23)cnn1C,/,15.8µM,.,.,/,/
C[C@H]1C[C@H](O)c2ccsc2S1(=O)=O,/,/,/,/,.,/
CCCCCCCCC[n+]1cccc2c3ccccc3ccc21,.,.,?,.,-60,?
O[C@H]1C[C@H](c2ccccc2)N(Cc2cccs2)C[C@@H]1n1cc(C2CC2)nn1,/,/,.,.,.,/
CC(C)[C@H](NC(=O)OC(C)(C)C)c1nnc(S(=O)(=O)Cc2c(F)cccc2Cl)o1,?,.,?,.,?,13µM
NCCNC(=O)Cc1ccc(NC(=O)Cc2ccc(Nc3ncnc4c3ncn4[C@@H]3O[C@H](CO)[C@@H](O)[C@H]3O)cc2)cc1,.,1.41µM,.,.,/,/
O=C(NCCCN1CCN(c2cccc(Cl)c2)CC1)c1ccc2nc(Cc3ccccc3)oc2c1,/,.,.,.,.,/
Clc1ccc(OCCN2CCOCC2)cc1Cl,.,.,.,.,.,.
CCOC(=O)c1c(-c2ccc(Cl)cc2)csc1NC(=O)CNCc1ccco1,.,.,.,.,.,10µM
COc1ccc(N2CCN(C(=O)[C@@H](NC(=O)c3ccccc3Cl)C(C)C)CC2)cc1,.,.,.,.,.,/
Cc1cc(NC(=O)CSc2ncnc3c2cnn3-c2cccc(Cl)c2)no1,.,6.3µM,.,.,.,.
O=[N+]([O-])c1cccc(N/N=C/c2cccc(O)c2O)c1,.,.,?,.,-87,.
O=C(O)c1ccccc1NS(=O)(=O)c1cccc(-n2sc3ccccc3c2=O)c1,.,.,?,.,-115,/
SMILES,TSHR antag,RXFP1 ag,HEK293 tox,PTHR1 agonist,RXFP1 antagonist,NPSR antagonist
Cc1ccc(NC(=S)N/N=C2/CCCCc3ccccc32)cc1,.,.,.,.,-61,.
OCC1(Cc2ccc(F)cc2F)CCCN(Cc2ccc(Cl)cc2)C1 (stereo not drawn),.,.,?,.,-60.8,/
Cn1nc(-c2ccc(Cl)cc2)nc2c(=O)n(C)c(=O)nc1-2,.,4.5µM,/,/,/,1µM
Cc1c(Cl)cccc1NC(=O)C(CCS(C)(=O)=O)N1Cc2ccccc2C1=O (stereo not drawn),/,.,.,.,.,/
COc1ccc(-c2cc(C(F)(F)F)nc(SCC(=O)NCc3ccc(OC)c(OC)c3)n2)cc1,/,.,.,.,/,/
CCOc1ccccc1NC(=O)C(NCCc1ccc(OC)cc1)c1ccccc1 (stereo not drawn),-73,.,.,.,.,/
COc1ccc(CCC(=O)NCc2ccc3c(c2)CCN3C(=O)c2cccc(C)c2)cc1,/,.,.,.,-96,/
Cc1ccc(NC(=O)c2c(C)oc3c2C2=NCCN2C=N3)cc1F,/,.,.,.,/,/
Cc1cccc(NS(=O)(=O)c2cccc(C(=O)NCC(c3ccco3)N3CCCCC3)c2)c1 (stereo not drawn),.,.,?,.,.,/
CC1=NN2C(=N)/C(=C\c3cc(C)n(-c4ccc(C)cc4)c3C)C(=O)N=C2S1,.,.,.,.,.,13µM
CCOc1ccc(CCNC(=O)CCc2c(C)nc3c(c(C)nn3-c3ccc(C)c(C)c3)c2C)cc1,/,.,.,.,/,/
COc1ccc(-c2cnnn2-c2ccc(NC(=O)c3ccc(S(=O)(=O)N4CCCCC4)cc3)cc2)cc1OC,.,.,.,.,/,3.2µM
CCn1c2ccccc2c2nnc(N3CCN(c4ccc(OC)cc4)CC3)nc21,/,.,.,.,.,/
CCN(CC)S(=O)(=O)c1cc(NC(=O)NCCCl)ccc1C,-71,.,.,.,.,.
FC(F)(F)c1nc2ccccc2nc1N/N=C\c1ccccc1,.,.,8.91µM,.,.,?
CN1C(=O)C(C)(C)c2cc(S(=O)(=O)N3CCN(c4ccc(F)cc4)CC3)ccc21,.,.,.,.,-60,/
O=C1CC(=O)Nc2cc(S(=O)(=O)Nc3cccc(Br)c3)ccc2N1,/,.,.,.,.,/
CCn1c(CN2CCCCC2)nc2cc(NC(=O)COc3cc(C)ccc3C(C)C)ccc21,/,.,.,.,.,/
CCNC(=S)N/N=C1\CCCCc2ccccc21,.,.,4µM,.,/,.
CC1CC(C)CN(S(=O)(=O)c2ccc(C(=O)Nc3sccc3C(N)=O)cc2)C1 (stereo not drawn),.,.,.,.,/,?
Cc1ccc(N2C(=O)c3cccc4c([N+](=O)[O-])ccc(c34)C2=O)c2cccnc12,.,.,.,.,.,.
CC(C)c1ccc(OCC(=O)Nc2cccc(C(=O)Nc3ccccc3C(=O)O)c2)cc1,.,.,.,.,-66,.
CC(=O)O[C@H]1CC[C@@]2(C)C(=CC[C@@H]3[C@@H]2CC[C@]2(C)C(C(C)=O)=CC[C@@H]32)C1,/,/,/,/,.,/
COc1ccc(-c2c(C)nc3c(-c4ccccn4)cnn3c2N)cc1,.,.,10µM,.,.,/
O=C(Cn1[nH]c(=O)c2ccccc2c1=O)OCC(=O)c1ccc(Br)cc1,.,.,.,.,-76,/

# Assay outcomes: PubChem BioAssay, National Center for Advancing Translational Sciences (NCATS)
